Test results reported in PubChem BioAssay (NCATS).
Inconclusive results are not listed. The call rests on the fitted dose curve; in most records, active means well fitted activation curve with a large enough effect; inconclusive means small, poorly fitted or top-dose-only effect; inactive means no such curve, though single readings can be large or run the other way.

The compounds below were run against Rap guanine nucleotide exchange factor 4 (Homo sapiens) (UniProt Q8WZA2) (assay: Confirmatory qHTS for agonist of cAMP-regulated guanine nucleotide exchange factor 4 (EPAC2) (AID 1645884;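 further: nucleotide exchange releases bodipy-GDP from Rap1 and this lowers its fluorescence; nearly all actives have a fitted effect of over 65% in size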)). Details: EPAC2 GEF activity, Rap1B-BODIPY-GDP fluorescence; series mostly up to 154 µM; activation: at the top concentration.
Rap guanine nucleotide exchange factor 4 (Homo sapiens), sequence (Q8WZA2 whole entry, looked up): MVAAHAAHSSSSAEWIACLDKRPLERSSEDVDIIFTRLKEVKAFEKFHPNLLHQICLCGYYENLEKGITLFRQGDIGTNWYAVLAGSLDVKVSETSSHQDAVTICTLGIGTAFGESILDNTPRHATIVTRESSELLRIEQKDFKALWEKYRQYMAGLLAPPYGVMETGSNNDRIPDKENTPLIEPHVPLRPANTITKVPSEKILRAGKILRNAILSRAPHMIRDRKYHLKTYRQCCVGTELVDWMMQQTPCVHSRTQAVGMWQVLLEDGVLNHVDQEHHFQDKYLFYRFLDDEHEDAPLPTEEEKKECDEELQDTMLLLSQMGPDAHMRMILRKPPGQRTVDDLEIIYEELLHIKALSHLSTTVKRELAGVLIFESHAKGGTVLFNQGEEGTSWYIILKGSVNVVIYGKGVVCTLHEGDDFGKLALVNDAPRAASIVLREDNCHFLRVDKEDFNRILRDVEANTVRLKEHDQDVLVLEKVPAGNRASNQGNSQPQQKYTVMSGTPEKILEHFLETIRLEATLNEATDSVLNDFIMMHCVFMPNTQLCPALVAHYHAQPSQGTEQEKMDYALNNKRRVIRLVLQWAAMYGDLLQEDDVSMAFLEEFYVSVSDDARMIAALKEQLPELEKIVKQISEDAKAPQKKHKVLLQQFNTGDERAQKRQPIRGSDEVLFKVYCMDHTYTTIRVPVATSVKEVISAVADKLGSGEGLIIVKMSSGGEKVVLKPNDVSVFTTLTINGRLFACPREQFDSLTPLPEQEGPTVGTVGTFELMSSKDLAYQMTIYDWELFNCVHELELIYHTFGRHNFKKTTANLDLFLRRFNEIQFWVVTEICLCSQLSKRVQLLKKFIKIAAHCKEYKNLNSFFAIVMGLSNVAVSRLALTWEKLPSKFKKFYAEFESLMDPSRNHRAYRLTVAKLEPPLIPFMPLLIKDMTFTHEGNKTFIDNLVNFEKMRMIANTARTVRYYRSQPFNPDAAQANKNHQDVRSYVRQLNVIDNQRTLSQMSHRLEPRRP
On the % scale 0 is the no-effect control and ±100 the full control effect.

activation, inactive:
N#CC(c1ccccc1)C(CC(=NO)c1ccccc1)c1ccccc1 (stereo not drawn) -0.114%
CCc1ccc(-c2cc(C)no2)cc1S(=O)(=O)N1CCC(C)CC1 2.15%
Cc1ccc(Nc2nc3nonc3[nH]c2=O)cc1Cl 3.99%
CSc1cccc(N2CC(C(=O)Nc3cccc(S(=O)(=O)N4CCCC4)c3)CC2=O)c1 (stereo not drawn) 4.48% [at 17.1 µM, percent relative to cAMP agonist control]
Cc1ccc(-c2cc(C(=O)Nc3ccncc3)c3ccccc3n2)cc1 5.16%
Cn1cc([C@]2(O)C(=O)Nc3ccc(Br)cc32)c2ccccc21 0%
CCOc1cc(/C=N/Nc2ccc(C(=O)O)cc2)ccc1OC(=O)c1ccccc1C -3.63%
NC(=O)c1c(NC(=O)CSc2nnc(-c3ccco3)n2N)sc2c1CCCC2 -1.53%
CC(C)C[C@@H](COc1ccccc1)N1CCN(CCc2ccccc2)CCC1=O -1.16%
CCCCNC(=O)C[C@@H]1C[C@@]2(C(=O)OC)CCCCC=C2N(Cc2cccc3ccccc23)C1=O 2.06%
O=C(CCN1C(=O)/C(=C/c2ccc3c(c2)OCO3)SC1=S)Nc1ccc(C(=O)O)cc1 0%
c1ccc(-c2onc(-c3ccco3)c2-c2ccc3[nH]ccc3c2)cc1 16.6%
Cc1ccc(C)n1-c1nn(S(=O)(=O)c2ccccc2)c2cccc(F)c12 9.69%
CCC(CO)Oc1cc(NCc2ccc(C(C)(C)C)cc2)c2ncn(C(C)C)c2c1 (stereo not drawn) -22.3%
CCCCC[C@H](C)N1C[C@@H](COCc2ccccc2)Oc2cc(N3CCC[C@H]3C(N)=O)ccc2S1(=O)=O -36.4%
CC1CC(C)CN(C(=S)SCc2nc(N)nc(Nc3ccccc3)n2)C1 (stereo not drawn) 13.5%
Cc1ccccc1NS(=O)(=O)c1ccc2c3c(cccc13)C(=O)N2C 9.14%
CCOc1cc(S(=O)(=O)Nc2ccccc2CC)ccc1Cl 8.65% [at 17.1 µM, percent relative to cAMP agonist control]
CC[N+](C)(C)c1ccc(/C=C/c2ccnc3ccccc23)cc1 13.6%
COc1ccc(SC[C@H](C)CN2CC[C@H](C(C)(C)C)CCC2=O)cc1 -1.45%
NS(=O)(=O)c1ccc2c(c1)C1C=CCC1C(C1CC=CCC1)N2 (stereo not drawn) 6.51% [at 17.1 µM, percent relative to cAMP agonist control]
CN(c1ccccc1)c1nc(N)c([N+](=O)[O-])c(N2CCCCC2)n1 4.82%
c1ccc(-c2onc(-c3ccco3)c2-c2ccc3c(c2)OCO3)cc1 4.05%
